This passage reports Potency and outcome results from PubChem BioAssay (Tox21).

Several values for one entry are separate records, joined by “and”; a condition that tells them apart may be missing. Equal entries are not always repeated. Results filed as inconclusive are left out. More than one record can exist for a structure, and the calls need not agree. Activity calls are given as the source filed them. Unless noted, calls follow the shape of the dose curve; as a rule, active = well fitted curve in the direction sought with a large enough effect in the repeat runs; inconclusive = weak or mixed curves; inactive = no such curve, though single readings can be large; an effect the other way counts as inactive or inconclusive.

Experiment [1] can be described thus: qHTS assay to identify small molecule antagonists of the estrogen receptor alpha (ER-alpha) signaling pathway using the BG1 cell line in the presence of 0.1 nM 17-beta-estradiol - cell viability counter screen (AID 1259241). Also: nearly all actives have a fitted effect of over 40% in size. Also: potency is read from the fitted curve at half-maximal effect. The essentials:
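Cytotoxicity counter-screen: live-cell protease activity measured by fluorescence (30 min reagent step) in the same wells. Cells were VM7Luc4E2 with endogenous ER-alpha and ERE-driven luciferase, treated 22 hr at 37C alongside 0.1 nM 17beta-estradiol final.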
(In qHTS, concentration-response curves come from the screen itself.)

Experiment [2] is described as follows: qHTS assay to identify small molecule antagonists of the androgen receptor (AR) signaling pathway using the MDA cell line in the presence of 0.5 nM R1881 - cell viability counter screen (AID 1259242). Also: nearly all actives have a fitted effect of over 45% in size. Also: potency is read from the fitted curve at half-maximal effect. An outline of the steps: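 Concentration-response screen of compounds for toxicity in MDA-kb2 reporter cells: 16 hr at 37C with 0.5 nM R1881, endpoint live-cell protease fluorescence measured in the reporter wells.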

Experiment [3] addresses Androgen receptor (Homo sapiens) (UniProt P10275). Put plainly: qHTS assay to identify small molecule antagonists of the androgen receptor (AR) signaling pathway using the MDA cell line in the presence of 0.5 nM R1881 (AID 1259243). Also: nearly all actives have a fitted effect of over 50% in size. Also: potency is read from the fitted curve at half-maximal effect. The essentials:
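With R1881 held at 0.5 nM (final), compound effects on MMTV-luciferase expression in MDA-kb2 cells were scored by luminescence after a 16 hr, 37C incubation.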

Experiment [4] has as its target Estrogen receptor (Homo sapiens) (UniProt P03372). Put plainly: qHTS assay to identify small molecule antagonists of the estrogen receptor alpha (ER-alpha) signaling pathway using the BG1 cell line in the presence of 0.1 nM 17-beta-estradiol (AID 1259244). Also: nearly all actives have a fitted effect of over 50% in size. Also: potency is read from the fitted curve at half-maximal effect. The essentials:
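Compounds were tested against 0.1 nM (final) 17beta-estradiol in VM7Luc4E2 cells, which express full-length ER-alpha and an ERE-luciferase reporter; luminescence was recorded following 22 h exposure.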

Experiment [5] in a line: qHTS assay to identify small molecule HDAC inhibitors (AID 1259364). Also: potency is read from the fitted curve at half-maximal effect.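 Also: wild-type HCT-116 cells with endogenous class I/II HDAC activity; nearly all actives have a fitted effect of over 45% in size.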 The essentials:
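Screening used wild-type human colon HCT-116 cells incubated overnight, dosed with compounds for 2 hours, and assayed with a homogeneous luminogenic HDAC I/II reagent for 30 minutes at room temperature.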

The nature of experiment [6]: qHTS assay to identify small molecule HDAC inhibitors - cell viability counter screen (AID 1259365). Also: series mostly up to about 92 µM; nearly all actives have a fitted effect of over 50% in size. The essentials:
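CellTiter-Glo luminescence (30 min, room temperature) reported viability after a 2 h compound exposure at 37 C. Cells: wild-type HCT-116, 1,500 per well, seeded the night before.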

The nature of experiment [7]: qHTS assay to identify small molecule agonists of the sonic hedgehog signaling (Shh) pathway - cell viability counter screen (AID 1259366). Also: nearly all actives have a fitted effect of over 50% in size. Also: potency is read from the fitted curve at half-maximal effect. An outline of the steps:
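Cytotoxicity counter screen: CellTiter-Fluor reagent added after 23 h compound exposure, then 1 h at 37C and fluorescence read. Cells were 3T3 Gli1-Luc, seeded 2,000 per well and dosed 4 h post-plating.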

Experiment [8] is described as follows: qHTS assay to identify small molecule antagonists of the sonic hedgehog signaling (Shh) pathway - cell viability counter screen (AID 1259367). Also: nearly all actives have a fitted effect of over 55% in size. Also: potency is read from the fitted curve at half-maximal effect. An outline of the steps: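 Viability was read by CellTiter-Fluor fluorescence in the same wells, reagent added 23 hr into compound treatment and incubated 1 hr at 37C. The 3T3 Gli1-Luc reporter cells (2,000/well) received conditioned medium after compound and ran 24 hr.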

Experiment [9] can be described thus: qHTS assay to identify small molecule agonists of the sonic hedgehog signaling (Shh) pathway (AID 1259368; calls by dose curve;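 also: NIH/3T3-derived 3T3Gli1-Luc cells carrying a stable Gli1-driven firefly luciferase reporter; series mostly up to about 92 µM; nearly all actives have a fitted effect of over 15% in size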). The essentials: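 Hedgehog pathway agonism scored by increased firefly luciferase luminescence in 3T3Gli1-Luc cells treated 24 hr at 37 C; detection used a 30 min room-temperature reagent incubation.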
Experiment [10] can be described thus: qHTS assay to identify small molecule phospholipidosis (PLD) inducers (AID 1259344; active = well fitted curve in the direction sought with a large enough effect; an effect the other way counts as inactive or inconclusive). The essentials:
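Phospholipid accumulation was scored by imaging: fixed, Hoechst-counterstained HepG2 cells stained with LipidTOX Red after 24 h compound exposure at 37 C. Read-outs were pit count and pit intensity per well or per cell, with amiodarone and DMSO controls.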

Chain of Androgen receptor (Homo sapiens) (P10275 whole entry, looked up): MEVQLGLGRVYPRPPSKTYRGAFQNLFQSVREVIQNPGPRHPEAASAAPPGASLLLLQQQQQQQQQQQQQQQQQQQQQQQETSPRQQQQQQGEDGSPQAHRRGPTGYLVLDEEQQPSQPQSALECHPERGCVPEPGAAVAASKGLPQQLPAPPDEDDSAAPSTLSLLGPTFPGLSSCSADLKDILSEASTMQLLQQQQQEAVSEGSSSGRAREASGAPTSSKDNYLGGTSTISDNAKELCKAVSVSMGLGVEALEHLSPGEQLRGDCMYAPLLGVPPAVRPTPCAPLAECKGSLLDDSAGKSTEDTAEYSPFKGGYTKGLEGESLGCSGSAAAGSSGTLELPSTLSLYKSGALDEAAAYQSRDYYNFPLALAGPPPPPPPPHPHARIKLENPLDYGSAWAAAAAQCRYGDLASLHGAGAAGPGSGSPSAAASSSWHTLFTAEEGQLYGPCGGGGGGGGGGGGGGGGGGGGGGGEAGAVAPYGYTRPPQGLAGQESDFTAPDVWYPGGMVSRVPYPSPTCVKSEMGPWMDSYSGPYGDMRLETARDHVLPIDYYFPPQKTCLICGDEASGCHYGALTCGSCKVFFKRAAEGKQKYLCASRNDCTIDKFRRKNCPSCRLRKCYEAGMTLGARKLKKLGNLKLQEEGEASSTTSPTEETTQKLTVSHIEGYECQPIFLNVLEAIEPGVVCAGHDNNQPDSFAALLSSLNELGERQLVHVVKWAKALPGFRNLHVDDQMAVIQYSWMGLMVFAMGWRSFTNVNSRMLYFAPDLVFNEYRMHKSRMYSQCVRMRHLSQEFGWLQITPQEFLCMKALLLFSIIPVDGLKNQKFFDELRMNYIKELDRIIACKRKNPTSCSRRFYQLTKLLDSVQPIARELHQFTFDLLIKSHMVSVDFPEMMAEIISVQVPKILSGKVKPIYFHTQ
Chain of Estrogen receptor (Homo sapiens) (P03372 whole entry, looked up): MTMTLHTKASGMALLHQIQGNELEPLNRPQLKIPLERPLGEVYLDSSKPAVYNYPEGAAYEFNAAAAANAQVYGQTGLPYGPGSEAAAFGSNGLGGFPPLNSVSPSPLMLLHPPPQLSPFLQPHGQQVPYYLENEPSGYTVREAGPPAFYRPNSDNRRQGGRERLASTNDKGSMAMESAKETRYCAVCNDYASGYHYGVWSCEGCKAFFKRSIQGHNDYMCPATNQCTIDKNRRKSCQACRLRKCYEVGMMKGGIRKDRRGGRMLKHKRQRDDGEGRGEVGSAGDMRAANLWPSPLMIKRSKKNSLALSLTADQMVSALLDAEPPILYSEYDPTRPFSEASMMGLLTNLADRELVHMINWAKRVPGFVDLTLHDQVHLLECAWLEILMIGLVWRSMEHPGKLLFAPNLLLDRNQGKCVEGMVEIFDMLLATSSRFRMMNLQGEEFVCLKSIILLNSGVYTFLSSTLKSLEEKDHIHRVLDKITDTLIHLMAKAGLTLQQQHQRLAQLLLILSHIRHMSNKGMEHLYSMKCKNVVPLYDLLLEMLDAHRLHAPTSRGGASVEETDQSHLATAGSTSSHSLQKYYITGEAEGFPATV

For the compound `Clc1cccc(C(Cl)(Cl)Cl)n1`, the Potency entry in experiment [1], in experiment [2], in experiment [3], in [4], in [5] and in experiment [6] was “inactive” in each case. Moreover, the Potency entry in experiment [7], in [8] and in experiment [9] was “inactive” each time.
Consider `C[N+](C)(C)CC(=O)O`, for which the Potency result in experiment [1], in experiment [2], in experiment [4], in experiment [5], in experiment [6] and in experiment [7] was “inactive” throughout. The Potency entry in experiment [8] and in experiment [9] was “inactive” each time. Moreover, in experiment [10], the result was inactive.
For the compound `Cc1cccc(N=Nc2ccc(N(C)C)cc2)c1`, the Potency in experiment [1] is 27.3 µM (active); in experiment [5] it was 3.5 µM (active) and 6.86 µM (active); in [7], 35 µM (active). For the same compound, the Potency entry in [2], in experiment [4] and in experiment [6] was “inactive” in each case.
For the compound `COP(=S)(OC)Oc1ccc(Sc2ccc(OP(=S)(OC)OC)cc2)cc1`, the Potency result in [1], in experiment [2], in experiment [5], in [6], in experiment [7] and in experiment [8] was “inactive” throughout. In addition, in experiment [9], the Potency result was “inactive”. Besides, the Potency is 61.1 µM (active) and inactive in experiment [3]; 61.1 µM (active) and inactive in experiment [4]. Further, in experiment [10], the compound was called inactive.
With `CCC(=O)Nc1ccc(Cl)c(Cl)c1`, the Potency entry in experiment [1], in experiment [2], in experiment [5], in experiment [6], in experiment [7] and in [8] was “inactive” in each case. Besides, the Potency result in experiment [9] is “inactive”. For the same compound, the Potency in experiment [3] was 7 µM (active) and 13.7 µM (active).
Regarding `CC[n+]1c(-c2ccccc2)c2cc(N)ccc2c2ccc(N)cc21`, the Potency in experiment [1] was 30.5 µM (active); in experiment [2] it was 24.2 µM (active) and 13.3 µM (active); in [4], 27.2 µM (active) and 21.1 µM (active); in experiment [7] it was 54.2 µM (active) and inactive; in experiment [8] it was 48.3 µM (active) and inactive. Moreover, the call in experiment [10] was inactive. Besides, the Potency result in experiment [5], in [6] and in experiment [9] was “inactive” each time.
In the case of `C[C@]12CCC(=O)C=C1CC[C@@H]1[C@@H]2CC[C@@]2(C)[C@H]1CC[C@]2(C)O`, the Potency entry in experiment [1], in [2], in experiment [5], in experiment [6], in [7] and in experiment [8] was “inactive” each time. Further, the Potency entry in experiment [9] is “inactive”. The Potency in experiment [4] was 30.9 µM (active) and inactive. Besides, the result in [10] was inactive.
On to `COC(=O)Nc1nc2ccccc2[nH]1`, for which the Potency entry in experiment [1], in experiment [2], in [3], in experiment [6], in [7] and in [8] was “inactive” throughout. For the same compound, the Potency result in experiment [9] was “inactive”. Besides, in [5], the Potency was 24.3 µM (active) and 27.3 µM (active).
Regarding `CNC(=O)Oc1cccc2c1OC(C)(C)C2`, the Potency entry in experiment [1], in [2], in experiment [3], in experiment [4], in experiment [5] and in experiment [6] was “inactive” each time. Further, the Potency result in experiment [7], in experiment [8] and in experiment [9] was “inactive” throughout.
Consider `CC(C)Nc1ccc(Nc2ccccc2)cc1`, for which the Potency in experiment [1] is 43.1 µM (active); in [2], 60.9 µM (active); in experiment [4] it was 21.6 µM (active); in experiment [7], 24.2 µM (active) and 24.3 µM (active); in experiment [8], 21.6 µM (active) and 24.3 µM (active). For the same compound, in experiment [10], the compound was classed as inactive. Moreover, the Potency result in [6] and in [9] was “inactive” throughout.
On to `CCOP(=S)(OCC)SCSC(C)(C)C`, for which the Potency result in [1], in experiment [2], in experiment [4], in [5], in [6] and in experiment [7] was “inactive” in each case. In addition, the Potency result in [8] and in experiment [9] was “inactive” in each case.
`CCOP(=S)(OCC)SCn1c(=O)oc2cc(Cl)ccc21`: the Potency entry in experiment [1], in experiment [2], in experiment [4], in [5], in [6] and in experiment [7] was “inactive” in each case. For the same compound, the Potency entry in experiment [8] and in experiment [9] was “inactive” throughout.
For `CC(C)(C#N)N=NC(C)(C)C#N`, the Potency entry in experiment [1], in experiment [2], in [4], in experiment [5], in experiment [6] and in experiment [7] was “inactive” in each case. The Potency result in experiment [8] and in [9] was “inactive” throughout.
Take `CCC1(c2ccc(N)cc2)CCC(=O)NC1=O` (stereo not given): the Potency entry in experiment [1], in experiment [2], in [3], in experiment [4], in experiment [5] and in [6] was “inactive” throughout. Besides, the Potency entry in [7], in [8] and in [9] was “inactive” in each case. In experiment [10], the compound was classed as inactive.
In the case of `c1ccc2c(c1)Nc1ccccc1S2`, the Potency result in [1], in [2], in experiment [4], in [5], in experiment [6] and in experiment [7] was “inactive” throughout. Moreover, the Potency entry in [8] and in experiment [9] was “inactive” throughout. Besides, the call in [10] was inactive.
Regarding `O=C(O)c1nn(Cc2ccc(Cl)cc2Cl)c2ccccc12`, the Potency entry in experiment [1], in experiment [2], in experiment [3], in [4], in [5] and in experiment [6] was “inactive” each time. The Potency result in [7], in experiment [8] and in [9] was “inactive” in each case. Moreover, the result in experiment [10] was inactive.
For the compound `Clc1ccc(C(Cl)(Cl)Cl)cc1`, the Potency result in experiment [1], in experiment [2], in [4], in [5], in experiment [6] and in [7] was “inactive” throughout. Further, the Potency entry in [8] and in experiment [9] was “inactive” each time.
For the compound `C[C@]12CC[C@H]3[C@@H](CCC4=CC(=O)CC[C@@H]43)[C@@H]1CC[C@@H]2O`, the Potency entry in experiment [1], in experiment [2], in [4], in experiment [5], in experiment [6] and in [7] was “inactive” in each case. Also, the Potency entry in [8] and in [9] was “inactive” each time. In addition, the call in experiment [10] was inactive.
